Source: PubChem BioAssay (National Center for Advancing Translational Sciences (NCATS))
ELG1 repair inh: ELG1-dependent DNA repair inhibition. HEK293T ELG1-luciferase reporter, luminescence, 16 h; DNA damage induced by 5-fluorouridine. Potency, µM (highest dose often 46.1 µM), for the others: at the highest dose activity change, negative = inhibition, usual class: inhibitors. 330,000 tested, 2.3% active; also: potency is read from the fitted curve at half-maximal effect; nearly all actives have a fitted effect of over 55% in size
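In this reporter screen, reduction of luminescence relative to DMSO vehicle indicated activity. Compounds and 5-fluorouridine were added together to 2,000 cells per well, incubated for 16 hr at 37 °C, then developed with ONE-Glo.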
TDP1 cell noCPT: qHTS for Inhibitors of human tyrosyl-DNA phosphodiesterase 1 (TDP1): qHTS in cells in absence of CPT. 420,000 tested, 15% active. DT40 Tdp1-/- hTDP1 cells, no CPT, ATP luminescence, 48 h. Potency, µM (top dose mostly 46.2 µM), inactives show at the top dose activity change, negative = growth inhibition, actives largely listed as inhibitors; also: potency is read from the fitted curve at half-maximal effect; nearly all actives have a fitted effect of over 55% in size
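Chicken DT40 Tdp1-/- cells complemented with human TDP1, screened without camptothecin (DMSO vehicle only), 400 cells/well. Compounds pin-transferred, cells incubated at 37 °C for at least 48 hr. Growth read as ATP-dependent luminescence (CellTiter-Glo, 30 min at RT).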
TDP1 cell CPT: growth inhibition of DT40 Tdp1-/-;hTDP1 cells with camptothecin (screen for TDP1 inhibitors); chicken DT40 Tdp1-/-;hTDP1 cells + 20 nM CPT, ATP luminescence, 48 h; Potency, µM (top dose mostly 46.2 µM), without a hit: at the top dose activity change, negative = growth inhibition, actives largely listed as inhibitors; 420,000 tested, 12% active; also: potency is read from the fitted curve at half-maximal effect; nearly all actives have a fitted effect of over 55% in size
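Chicken DT40 Tdp1-/- cells complemented with human TDP1, 400 cells/well, exposed to compounds plus 20 nM camptothecin for at least 48 h at 37 C; viability read as ATP content by CellTiter-Glo luminescence.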
Gal4-VP16 FLuc: Gal4-VP16 reporter inhibition counter-screen. Drosophila S2 Gal4-VP16 UAS-luciferase, luminescence, 20 h. Potency, µM (top dose mostly 53.6 µM), for the others: top-dose activity, negative = inhibition, most hits filed as inhibitors. 310,000 tested, 3.5% active;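 also: Gal4-VP16 expression switched on by copper sulfate through the metallothionein promoter; potency is read from the fitted curve at half-maximal effect; nearly all actives have a fitted effect of over 50% in size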
IL-1B inflam inh: blocks inflammasome-driven IL-1 beta release; THP-1 LPS/ATP IL-1B secretion, AlphaLISA, 16 h; stronger effect = lower value; activity change, % at 57.5 µM; 360,000 tested, 4.7% active; in the data active = activity change below about -50%; inconclusive = mostly about -30% to -49%
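THP-1 cells pretreated 1 hr with compounds (up to 57.5 uM final), then stimulated with LPS (250 ng/mL final) plus ATP (1.25 mM final); secreted IL-1B measured by AlphaLISA after 16 hr, decreased signal indicating inhibition.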
RORg inh: inhibitors of mouse ROR gamma transcriptional activity | Drosophila S2 Gal4-RORgamma UAS-luciferase reporter, 20 h | Potency, µM (series often up to 53.6 µM), for the others: at the highest dose activity change, negative = inhibition, actives largely listed as inhibitors | 310,000 tested, 5.4% active | AID 2551; also: potency is read from the fitted curve at half-maximal effect; nearly all actives have a fitted effect of over 60% in size
Target sequence (P51450 whole entry, looked up, the tested form may be a part): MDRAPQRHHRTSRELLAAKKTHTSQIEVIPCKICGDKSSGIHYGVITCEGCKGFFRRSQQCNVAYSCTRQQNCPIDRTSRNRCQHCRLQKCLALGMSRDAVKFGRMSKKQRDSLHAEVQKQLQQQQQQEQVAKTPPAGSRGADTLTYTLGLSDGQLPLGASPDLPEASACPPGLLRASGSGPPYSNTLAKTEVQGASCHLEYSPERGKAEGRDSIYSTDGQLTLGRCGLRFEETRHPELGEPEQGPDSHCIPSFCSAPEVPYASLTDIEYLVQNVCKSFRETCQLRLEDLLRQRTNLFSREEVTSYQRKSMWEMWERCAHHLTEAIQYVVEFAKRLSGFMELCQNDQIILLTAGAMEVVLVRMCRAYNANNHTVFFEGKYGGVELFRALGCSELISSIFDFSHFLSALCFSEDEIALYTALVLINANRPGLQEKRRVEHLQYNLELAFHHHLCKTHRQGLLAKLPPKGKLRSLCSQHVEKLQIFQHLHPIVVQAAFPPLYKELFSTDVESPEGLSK
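Compounds are pin-transferred onto Drosophila Schneider cells expressing a copper-inducible Gal4–ROR gamma transactivation domain fusion. After 1 hr, copper sulfate is added to 700 uM final; luciferase is read 20 hr later.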
Active calls of the source: *; ? = inconclusive; nt = no result shown; [ ] = another dose, or the depositor's remark. This is a sample that favours compounds with a hit; in the whole collection about 21% have one here. Unless noted, calls follow the shape of the dose curve; as a rule, active = well fitted curve in the direction sought with a large enough effect; inconclusive = small, poorly fitted or top-dose-only effect, or another doubt; inactive = no such curve, though single readings can be large; an effect the other way counts as inactive or inconclusive. % is scaled to controls: 0 for no effect and ±100 for the full control effect.

SMILES | ELG1 repair inh | TDP1 cell noCPT | TDP1 cell CPT | Gal4-VP16 FLuc | IL-1B inflam inh | RORg inh
CCOc1ccc(C(=O)Nc2cc(NC(=O)c3ccc(OCC)c(Cl)c3)cc(C(=O)O)c2)cc1Cl | 7% | -17% | 2.1µM* | 2%[10 µM] | 22 | 27%
CC(C)OCCOc1ccc2oc(-c3ccco3)cc(=O)c2c1 | ? | ? | -19% | ? | -66* | 127%
CSCCC(NS(=O)(=O)c1ccc(Cl)cc1)C(=O)OCC(=O)N1CCOCC1 (stereo unspecified) | 2% | -12% | -13% | 4% | 5 | 0%
Fc1ccc(-n2c(Cc3cccs3)n[nH]c2=S)cc1Cl | -1% | 16% | 13% | -6% | 1 | 14µM*
O=C(Nc1ccc2c(c1)OCCO2)C(CCc1ccccc1)N1CCN(c2ccc(F)cc2)CC1 (stereo unspecified) | nt | ? | ? | nt | -19 | nt
O=C(Cn1cc(/C=C\[N+](=O)[O-])c2ccccc21)Nc1ccccc1 | ? | 15µM* | 21µM* | ? | -96* | ?
CN(C)c1ccc(-c2csc(C(C)(O)c3cccc(F)c3)n2)cc1 (stereo unspecified) | nt | 21µM* | 13µM* | nt | -17 | nt
CSc1nc2sc3c(c2c(=S)[nH]1)CC(C)(C)OC3 | -9% | -23% | 6% | 11µM* | 44 | 3.2µM*
O=C(CCNC(=O)c1ccc([N+](=O)[O-])cc1)NCCc1ccccc1 | -1% | ? | ? | 26% | -57* | 2%
COc1cccc(Cc2nc3ccccc3nc2SCC(=O)N2CCCc3ccccc32)c1 | nt | ? | 18µM* | nt | nt | nt
CCOC(=O)C1CCCN(c2c(C(=O)c3ccc(OCC)cc3)cnc3ccccc23)C1 (stereo unspecified) | nt | ? | 18µM* | nt | nt | nt
c1ccc(CN2CCC(CNc3ncnc4ccccc34)C2)cc1 (stereo unspecified) | nt | 10µM* | 21µM* | nt | -11 | nt
CC1(C)N=C(N)N=C(N)N1c1ccc(Oc2ccc(Cl)cc2)c(Cl)c1 | ? | 1.5µM* | 2.6µM* | -10% | -86* | 18%
N#C/C(=C/c1ccc(O)c([N+](=O)[O-])c1)C(=O)Nc1ccccc1 | 2% | 6.5µM* | 4.1µM* | -4% | -2 | ?
CCNc1ncc2nc(-c3ccccc3)c(=O)n(Cc3cccc(OC)c3)c2n1 | nt | 1% | 2% | -10% | nt | ?
O=c1c2ccccc2oc2nc(-c3ccco3)n(Cc3ccccc3)c(=O)c12 | -25% | 21µM* | ? | 8% | 11 | -13%
C=CCn1c(=NC(=O)c2cc(-c3cccs3)nc3ccccc23)sc2cc(S(N)(=O)=O)ccc21 | 18µM* | ? | ? | -29% | -11 | ?
CCn1c(SCC(=O)Nc2nc(C)cs2)nnc1-c1ccncc1 | -8% | 4% | -5% | 7% | 20 | -1%
COc1ccccc1NOC(=O)CCOc1ccccc1 | nt | -19% | -8% | nt | -22 | nt
CC(NC(=O)c1ccco1)c1nc(-c2ccc(Cl)cc2)no1 (stereo unspecified) | -14% | 21µM* | ? | -12% | -7 | 30%
COc1ccc(OC)c(C(=O)COC(=O)COc2ccccc2)c1 | 0% | 5.8µM* | 15µM* | nt | ? | nt
O=C(/C=C/c1cccs1)N1CCc2ccccc21 | ? | -25% | -9% | ? | -7 | 8.9µM*
COc1ccccc1CN1CCCC(n2cc(C(=O)N3CCCC3)nn2)C1 (stereo unspecified) | nt | ? | 42%[9.04 µM] | nt | nt | nt
c1ccc(COC[C@@H]2CO2)cc1 | nt | nt | nt | 2% | nt | -1%
COc1ccc(CCNC(=O)CCCn2nc(C)c3sc4ccccc4c3c2=O)c(OC)c1 | nt | ? | 23µM* | nt | nt | nt
SMILES | ELG1 repair inh | TDP1 cell noCPT | TDP1 cell CPT | Gal4-VP16 FLuc | IL-1B inflam inh | RORg inh
CC(=O)Nc1ccc(NC(=O)C(=O)c2cn(CC(=O)N3CCCC3)c3ccccc23)cc1 | 7% | -21% | 0% | 5% | 9 | -2%
COc1cc(/C=C2\CC/C(=C\c3cc(OC)c(OC)c(OC)c3)C2=O)cc(OC)c1OC | ? | 10µM* | ? | -7% | -60* | 15%
CCC(c1nc2ccccc2[nH]1)N(Cc1cccnc1)C(=O)c1cc(-c2ccccc2)on1 (stereo unspecified) | nt | 18µM* | ? | nt | -12 | nt
CC(C)(C)OC(=O)NCCC(=O)N/N=C/c1ccc2ncccc2c1 | 11% | ? | 2% | -4% | 6 | -1%
CN(C(=O)c1cc2c(cc1Br)OCO2)c1cccc2ccccc12 | nt | 21µM* | ? | nt | 27 | nt
C/C(=N\NC(=O)c1nnn(-c2nonc2N)c1CN(C)c1ccccc1)c1cccs1 | -13% | 2% | -20% | -8% | 4 | ?
COc1ccccc1CN1C(=O)CN(C2CCCCCC2)C(=O)C1c1ccc(F)cc1 (stereo unspecified) | ? | 18µM* | 21µM* | 1% | -21 | 23%
COc1cccc(C(C)(O)c2nc(-c3ccc(F)c(Cl)c3)cs2)c1 (stereo unspecified) | nt | ? | ? | nt | -23 | nt
CCOC(=O)C1=CNS(=O)(=O)NC1c1ccc(C(=O)OC)cc1 (stereo unspecified) | 15% | -1% | 2% | nt | 8 | nt
COC(=O)C1=CN(c2ccc(OC)cc2OC)C(N)=C(C#N)C1c1ccccc1F (stereo unspecified) | nt | 0.58µM* | 0.82µM* | nt | 64 | nt
Cc1c(/C=N/NC(=O)c2cccnc2)c2ccccc2n1Cc1ccccc1 | ? | 7.3µM* | 12µM* | -12% | 56 | 1%
Cc1cc(C)n(-c2ccc(C(=O)C(C#N)c3nc4ccccc4n3C)cc2)n1 (stereo unspecified) | 0% | ? | ? | 8.9µM* | -12 | 3.2µM*
COc1ccc(S(=O)(=O)N(CCCN2CCCC2=O)Cc2cc3c(C)cc(C)cc3[nH]c2=O)cc1 | ? | ? | ? | 2% | -54* | 31%
CN1CCOc2c1cnn(CCO)c2=O | nt | -12% | -6% | nt | 20 | nt
CCOC(=O)Nc1nc(-c2ccccc2)c(C(=O)c2ccc(Cl)cc2)s1 | 11% | 0.92µM* | 0.73µM* | -4% | 36 | -17%
O=C(Nc1cc(F)ccc1F)C1COc2ccccc2C1 (stereo unspecified) | nt | -11% | -22% | nt | nt | nt
Cc1ccc(OCC(=O)N(C)CC(=O)Nc2ccccc2Cl)c([N+](=O)[O-])n1 | 4% | 2% | 1% | nt | 19 | nt
